# High-throughput results deposited in PubChem by several laboratories.
# This is a sample that favours compounds with a hit; in the whole collection about 2.1% have one here.
# PrPC surface inh – cell surface PrPC inhibition, primary TR-FRET screen; inhibition, % at 13.8 µM; TR-FRET read-out; P04156; AID 720596; 370,000 tested, 0.43% active; in the data active = inhibition above about 24%
# VHR inh abs – inhibitors of human VHR1 phosphatase (DUSP3). P51452. recombinant VHR phosphatase, pNPP absorbance. inhibition, % at 13.3 µM. 290,000 tested, 0.52% active. AID 1654; in the data active = inhibition above about 50%
# Target sequence (P51452 whole entry, looked up): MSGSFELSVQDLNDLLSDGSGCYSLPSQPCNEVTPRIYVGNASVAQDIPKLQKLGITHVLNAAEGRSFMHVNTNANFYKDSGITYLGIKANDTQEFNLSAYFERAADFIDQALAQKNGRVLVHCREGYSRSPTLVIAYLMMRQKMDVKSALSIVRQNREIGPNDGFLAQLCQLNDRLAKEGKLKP
# PrP UTR inh – inhibition of PrP 5' UTR reporter expression. AID 488862. inhibition, % (concentration not given with the values). cell-based PrP 5' UTR mRNA reporter, plate reader. 340,000 tested, 0.35% active; in the data active = inhibition above about 52%
# BJeLR viability – kills HRASV12-expressing BJeLR cells. BJeLR (HRASV12) viability, CellTiter-Glo ATP luminescence, 48 h. inhibition, % (test concentration not listed). 300,000 tested, 0.17% active; in the data active = inhibition above about 50%
# MazF activator – activators of E. coli MazEF toxin-antitoxin RNase | P0AE70 | 350,000 tested, 0.32% active | activation, % at 20 µM | FAM/BHQ RNA-DNA oligo cleavage fluorescence, 5 h; in the data active = activation above about 50%
# Target sequence (P0AE70 whole entry, looked up): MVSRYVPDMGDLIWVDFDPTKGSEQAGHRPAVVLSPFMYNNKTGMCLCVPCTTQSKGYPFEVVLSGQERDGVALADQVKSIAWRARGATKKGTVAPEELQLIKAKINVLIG
# PfHsp40 yeast – compounds rescuing yeast from Plasmodium falciparum HSP40 toxicity; S. cerevisiae expressing PfHsp40, growth rescue, ATP luminescence; growth rescue, % at 12.5 µM; 340,000 tested, 0.68% active; AID 504582; in the data active = growth rescue above about 28%, passing the limit was not always enough;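 also: yeast W303a lacking pdr1 and pdr3 grown in galactose medium; growth measured after three days at 30 °C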
# Numbers stand for hits; i = inactive; ? = inconclusive; nt = no result given.
SMILES,PrPC surface inh,VHR inh abs,PrP UTR inh,BJeLR viability,MazF activator,PfHsp40 yeast
CCCN(CC1CC1)C(=O)CSc1nnc(-c2ccco2)n1N,nt,i,nt,i,nt,nt
O=C(NN=Cc1cc(=O)[nH]c(=O)[nH]1)c1ccncc1,i,nt,i,nt,i,30
CC(C)(C)NC(=O)CN(C(=O)CCC(=O)Nc1nccs1)c1ccc(F)c(Cl)c1,i,53.0,i,i,i,i
CCCCCCCCN1C(=O)[C@H](CC(=O)NCC2CCCCC2)C[C@@]2(C(=O)OC)CCCCC=C12,i,nt,nt,nt,nt,nt
Cc1csc(=O)n1CCC(=O)OCc1nnc(-c2ccc([N+](=O)[O-])cc2)o1,i,nt,i,nt,i,i
CCN1C(=O)[C@H]2[C@@H](c3ccc(Cl)cc3)N3C(=O)CN(CCOC)C(=O)[C@@]3(Cc3ccccc3)[C@H]2C1=O,i,i,i,i,i,i
Cc1nc(SCC(=O)c2cc3ccccc3oc2=O)c(C#N)c(-c2cccs2)c1C(=O)Nc1ccccc1,i,i,i,i,61,i
Cc1ccccc1OCc1nnc(SCc2cc(=O)[nH]c3ccccc23)o1,i,i,i,i,65,i
Oc1c(C(c2ccccc2Cl)N2CCCC2)ccc2cccnc12 (stereo not drawn),i,i,i,i,i,i
CN=c1scc(-c2ccco2)n1/N=C/c1ccc(O)c(O)c1,i,i,i,i,i,i
CCN1CCN(C(=S)c2ccc(OCC(=O)Nc3ccc(OC)cc3)cc2)CC1,i,nt,i,i,58,i
CC(=O)N[C@H]1C[C@@H]1c1ccccc1,i,i,i,i,i,i
Fc1ccc(NC(=S)N/N=C/c2ccc(F)c(F)c2)c(F)c1,i,51.6,i,i,i,i
O=C1NC[C@@H](CCCCN2C[C@H](Cc3ccccc3)N(CCC3CCCCC3)C(=O)C2=O)N(CC2CCCCC2)C1=O,i,nt,nt,nt,nt,nt
CCOc1ccc(/C=C/C(=O)Nc2ccc(OC)cc2[N+](=O)[O-])cc1,i,i,i,i,236.8,i
CC1=C(C(=O)N2CCOCC2)C(c2ccc(OC(F)F)cc2)NC(=S)N1c1ccccc1 (stereo not drawn),i,53,i,i,i,i
CCN(CC(=O)Nc1ccc(C(=O)OC)cc1)C1CCCCC1,i,i,i,i,157,i
O=C(Oc1ccc2ccccc2c1)C1CCC1,i,51,i,i,i,i
C#CCONC(=O)c1cc(OCC(F)(F)F)ccc1OCC(F)(F)F,i,53,i,i,i,i
CC(C)(C)c1ccc(S(=O)(=O)N2CCCC2C(=O)N2CCN(c3ccccc3)CC2)cc1 (stereo not drawn),i,nt,nt,nt,nt,nt
Cc1ccc(CN2CCCN(Cc3ccc(F)cc3Cl)S2(=O)=O)cc1,i,53,i,i,i,i
OC[C@@H]1CN(Cc2ccc(F)cc2)C[C@H](n2cnc3c(NC4CC4)ncnc32)O1,i,nt,nt,nt,nt,nt
COc1cc(/C=C/C(=O)N2C(=O)c3cccc(N)c3C2=O)cc(OC)c1OC,i,55,i,i,i,i
COc1cccc(-c2ccnc3[nH]n(-c4ccccc4)c(=O)c23)c1,i,51,i,i,i,i
C[C@H](CO)N1C[C@H](C)[C@@H](CN(C)C(=O)c2ccc(N3CCN(C)CC3)cc2)OCc2cnnn2CCCC1=O,i,nt,nt,nt,nt,nt
SMILES,PrPC surface inh,VHR inh abs,PrP UTR inh,BJeLR viability,MazF activator,PfHsp40 yeast
COc1cc(/C=C/C(=O)OCC(=O)NC(=O)NC(C)(C)C)ccc1OCC#N,i,i,i,i,i,83
COc1cc(C(C(=O)NC2CCCCC2)N(C(=O)c2cnccn2)c2ccccc2)cc(OC)c1OC (stereo not drawn),i,i,i,i,i,i
Cn1cnc([N+](=O)[O-])c1S(=O)(=O)Oc1cccc2ccccc12,i,nt,i,nt,i,?
CC(C)Cc1nc(SCC(=O)NCC2CCCO2)c2c(=O)n(C)c(=O)n(C)c2n1 (stereo not drawn),i,i,i,i,i,i
CC1(C)CC(=O)C(C(O)c2cccc([N+](=O)[O-])c2)C(C)(C)N1 (stereo not drawn),i,51,i,i,i,i
CS(=O)(=O)c1nc(-c2ccccc2)cc(C(F)(F)F)n1,29,i,i,i,i,i
N/C(=N\OC(=O)c1ccc2ccccc2c1)c1ccccc1Cl,i,i,i,i,i,87.3
CCn1c(/C=C/c2c(C)[nH]c3ccccc23)nc2ccccc2c1=O,i,i,i,i,106,i
CC(NC(=O)CN(C)S(=O)(=O)c1cccc2nsnc12)c1ccccc1 (stereo not drawn),i,i,i,i,97,i
Cc1cc(N2CCN(C)CC2)ccc1NC(=O)c1cccc(S(=O)(=O)N2CCc3ccccc3C2)c1,i,i,i,i,50,i
CCCCN1C2=C(C(=O)CCC2)C(c2ccc(Cl)c(Cl)c2)C2=C1c1ccccc1C2=O (stereo not drawn),i,i,i,i,60.1,i
CCN(CC)CCNC(=O)CNC(=O)c1nn(-c2ccc(OC)c(OC)c2)c(=O)c2ccccc12,i,i,i,i,i,i
Cc1ccccc1S(=O)(=O)Cc1ccc(C(=O)NCc2ccccc2)o1,i,57,i,i,i,i
O=c1c2cc(Cl)ccc2nc(-c2ccccc2)n1O,i,i,i,i,i,195
CCn1c(=O)cc(OCC(=O)NCCCN2CCCC2=O)c2ccccc21,i,i,i,i,i,i
CCC(=O)N1CCN(c2ccc(Cl)cc2NC(=O)c2cccc([N+](=O)[O-])c2)CC1,i,i,i,i,i,i
O=C(CN1C(=O)CCSc2ccccc21)NC1CCCCC1,i,i,i,i,i,i
CN(C)c1ncnc2c1ncn2C1CCCO1 (stereo not drawn),i,nt,i,nt,i,i
O=C1/C(=C/c2cccs2)SC(=S)N1NS(=O)(=O)c1ccccc1,i,i,i,i,i,221.6
C=CC[C@H](CC(=O)N(CCO)Cc1ccccc1)C(=O)NCCOC(=O)[C@@H](CC=C)CC(=O)OC(C)(C)C,i,nt,i,nt,i,i
O=C(CC1CC2CCC1C2)Nc1nc(-c2ccccn2)cs1 (stereo not drawn),i,i,i,i,i,438
COc1cccc(NC(=S)N(CCC(C)C)C2CCN(C(C)=O)CC2)c1,i,i,i,i,i,i
NC(=S)n1[nH]c(-c2ccc([N+](=O)[O-])cc2)c(N=Nc2cccc([N+](=O)[O-])c2)c1=O,i,81,i,i,i,i
Cc1ccc(N=Nc2[nH]c3ccccc3c2O)cc1,i,i,i,i,564,i
CCCCCCOC(=O)CCn1[nH]c(=O)c2ccccc2c1=O,i,i,i,i,i,136
SMILES,PrPC surface inh,VHR inh abs,PrP UTR inh,BJeLR viability,MazF activator,PfHsp40 yeast
CCOC(=O)c1ccc(NC(=O)CC2C(=O)OCCN2CC)cc1 (stereo not drawn),i,i,i,i,i,219
COc1ccc(/C=C2\SC(=S)N(NS(=O)(=O)c3ccc(C)cc3)C2=O)c(OC)c1,i,i,i,i,i,i
CCN1CCN(CCC(=O)Nc2cc(OC)cc(OC)c2)CC1,i,51,i,i,i,i
O=C(c1cccnc1)N1CCc2ccccc2C1,i,50.8,i,i,i,i
COc1ccc2c(n1)Sc1nc3ccccc3nc1N2,i,i,i,i,i,336
CCCCCOc1ccc(CSc2n[nH]c(C)n2)cc1,i,i,i,i,i,271
